Assay results as given in PubChem BioAssay AID1159580 (chemical genetic matrix, 2015).
In all, about 5,500 compounds went through this assay and about 2,000 (36%) were called active. Not shown: some 18% with an inconclusive outcome. No stated cut-off is given here; in the data, active means normalized growth mostly below about 0.91 (no sharp cut-off); inconclusive means no clear call, values can overlap the other calls; inactive means mostly above about 0.92. The list shows a part of the results.

Experiment: chemical genetic growth profiling, strain panel (AID 1159580);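 further: tested at 20 µM; growth read once vehicle control cultures reached saturation at 30 °C; 1 = growth at the plate median or of vehicle wells; lower values mean less growth of the strain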
Conditions: growth OD
[1] = S. cerevisiae deletion strains, locus YAL013W, strain DEP1, active compounds read low
[2] = S. cerevisiae deletion strains, locus YBR229C, strain ROT2, active compounds read low
[3] = S. cerevisiae deletion strains, locus YDL101C, strain DUN1, active compounds read low
[4] = S. cerevisiae deletion strains, locus YDR150W, strain NUM1, active compounds read low
[5] = S. cerevisiae deletion strains, locus YEL061C, strain CIN8, active compounds read low
[6] = S. cerevisiae deletion strains, locus YGR078C, strain PAC10, active compounds read low
[7] = S. cerevisiae deletion strains, locus YHR030C, strain SLT2, active compounds read low
[8] = S. cerevisiae deletion strains, locus YHR087W, strain rtc3, active compounds read low
[9] = S. cerevisiae deletion strains, locus YJR043C, strain POL32, active compounds read low
[10] = S. cerevisiae deletion strains, locus YJR075W, strain HOC1, active compounds read low
[11] = S. cerevisiae deletion strains, locus YKL190W, strain CNB1, active compounds read low
[12] = S. cerevisiae deletion strains, locus YLR039C, strain RIC1, active compounds read low
[13] = S. cerevisiae deletion strains, locus YLR058C, strain SHM2 (second series), active compounds read low
[14] = S. cerevisiae deletion strains, locus YLR085C, strain ARP6, active compounds read low
[15] = S. cerevisiae deletion strains, locus YLR262C, strain YPT6, active compounds read low
[16] = S. cerevisiae deletion strains, locus YML094W, strain GIM5, active compounds read low
[17] = S. cerevisiae deletion strains, locus YMR219W, strain ESC1, active compounds read low
[18] = S. cerevisiae deletion strains, locus YMR263W, strain SAP30, active compounds read low
[19] = S. cerevisiae deletion strains, locus YNL153C, strain GIM3, active compounds read low
[20] = S. cerevisiae deletion strains, locus YNL298W, strain CLA4 (second series), active compounds read low
[21] = S. cerevisiae deletion strains, locus YNL322C, strain KRE1, active compounds read low
[22] = S. cerevisiae deletion strains, locus YNR030W, strain Alg12, active compounds read low
[23] = S. cerevisiae deletion strains, locus YPL055C, strain LGE1, active compounds read low
[24] = S. cerevisiae deletion strains, locus YPL241C, strain CIN2, active compounds read low
[25] = S. cerevisiae deletion strains, locus YPR135W, strain CTF4, active compounds read low
[26] = S. cerevisiae strains, strain wild type, active compounds read low
[27] = S. cerevisiae deletion strains, locus YAR019C, strain CDC15, active compounds read low
[28] = S. cerevisiae deletion strains, locus YBL105C, strain PKC1, active compounds read low
[29] = S. cerevisiae deletion strains, locus YBR135W, strain CKS1, active compounds read low
[30] = S. cerevisiae deletion strains, locus YBR136W, strain MEC1, active compounds read low
[31] = S. cerevisiae deletion strains, locus YBR160W, strain CDC28, active compounds read low
[32] = S. cerevisiae deletion strains, locus YDL017W, strain CDC7, active compounds read low
[33] = S. cerevisiae deletion strains, locus YDL028C, strain MPS1, active compounds read low
[34] = S. cerevisiae deletion strains, locus YDL108W, strain KIN28, active compounds read low
[35] = S. cerevisiae deletion strains, locus YDL132W, strain cdc53, active compounds read low
[36] = S. cerevisiae deletion strains, locus YDL214C, strain PRR2, active compounds read low
[37] = S. cerevisiae deletion strains, locus YDR052C, strain DBF4, active compounds read low
[38] = S. cerevisiae deletion strains, locus YDR054C, strain cdc34, active compounds read low
[39] = S. cerevisiae deletion strains, locus YDR226W, strain ADK1, active compounds read low
[40] = S. cerevisiae deletion strains, locus YDR477W, strain SNF1, active compounds read low
[41] = S. cerevisiae deletion strains, locus YER123W, strain YCK3, active compounds read low
[42] = S. cerevisiae deletion strains, locus YER133W, strain GLC7, active compounds read low
[43] = S. cerevisiae deletion strains, locus YFL009W, strain cdc4, active compounds read low
[44] = S. cerevisiae deletion strains, locus YFL029C, strain CAK1, active compounds read low
[45] = S. cerevisiae deletion strains, locus YFR003C, strain YPI1, active compounds read low
[46] = S. cerevisiae deletion strains, locus YFR019W, strain FAB1, active compounds read low
[47] = S. cerevisiae deletion strains, locus YFR028C, strain CDC14, active compounds read low
[48] = S. cerevisiae deletion strains, locus YGR040W, strain KSS1, active compounds read low
[49] = S. cerevisiae deletion strains, locus YGR052W, strain FMP48, active compounds read low
[50] = S. cerevisiae deletion strains, locus YGR092W, strain DBF2, active compounds read low
[51] = S. cerevisiae deletion strains, locus YHR079C, strain IRE1, active compounds read low
[52] = S. cerevisiae deletion strains, locus YHR082C, strain KSP1, active compounds read low
[53] = S. cerevisiae deletion strains, locus YHR205W, strain SCH9, active compounds read low
[54] = S. cerevisiae deletion strains, locus YIL147C, strain SLN1, active compounds read low
[55] = S. cerevisiae deletion strains, locus YJL095W, strain BCK1, active compounds read low
[56] = S. cerevisiae deletion strains, locus YJL128C, strain PBS2, active compounds read low
[57] = S. cerevisiae deletion strains, locus YJL157C, strain FAR1, active compounds read low
[58] = S. cerevisiae deletion strains, locus YJR016C, strain ILV3, active compounds read low
[59] = S. cerevisiae deletion strains, locus YJR066W, strain TOR1 (second series), active compounds read low
[60] = S. cerevisiae deletion strains, locus YJR066W, strain TOR1, active compounds read low
[61] = S. cerevisiae deletion strains, locus YKL048C, strain ELM1, active compounds read low
[62] = S. cerevisiae deletion strains, locus YKL067W, strain YNK1, active compounds read low
[63] = S. cerevisiae deletion strains, locus YKL101W, strain HSL1, active compounds read low
[64] = S. cerevisiae deletion strains, locus YKL193C, strain SDS22, active compounds read low
[65] = S. cerevisiae deletion strains, locus YKL203C, strain TOR2, active compounds read low
[66] = S. cerevisiae deletion strains, locus YLR113W, strain HOG1, active compounds read low
[67] = S. cerevisiae deletion strains, locus YLR133W, strain CKI1, active compounds read low
[68] = S. cerevisiae deletion strains, locus YLR403W, strain SFP1, active compounds read low
[69] = S. cerevisiae deletion strains, locus YML070W, strain DAK1, active compounds read low
[70] = S. cerevisiae deletion strains, locus YMR001C, strain CDC5, active compounds read low
[71] = S. cerevisiae deletion strains, locus YMR205C, strain PFK2 (second series), active compounds read low
[72] = S. cerevisiae deletion strains, locus YMR277W, strain FCP1, active compounds read low
[73] = S. cerevisiae deletion strains, locus YNL006W, strain LST8, active compounds read low
[74] = S. cerevisiae deletion strains, locus YNL020C, strain ARK1, active compounds read low
[75] = S. cerevisiae deletion strains, locus YNL161W, strain CBK1, active compounds read low
[76] = S. cerevisiae deletion strains, locus YNL183C, strain NPR1, active compounds read low
[77] = S. cerevisiae deletion strains, locus YNL207W, strain RIO2, active compounds read low
[78] = S. cerevisiae deletion strains, locus YNL222W, strain SSU72, active compounds read low
[79] = S. cerevisiae deletion strains, locus YNL307C, strain MCK1 (second series), active compounds read low
[80] = S. cerevisiae deletion strains, locus YOL078W, strain AVO1, active compounds read low
[81] = S. cerevisiae deletion strains, locus YOL136C, strain PFK27, active compounds read low
[82] = S. cerevisiae deletion strains, locus YOR061W, strain CKA2, active compounds read low
[83] = S. cerevisiae deletion strains, locus YOR119C, strain RIO1, active compounds read low
[84] = S. cerevisiae deletion strains, locus YOR231W, strain MKK1, active compounds read low
[85] = S. cerevisiae deletion strains, locus YOR329C, strain SCD5, active compounds read low
[86] = S. cerevisiae deletion strains, locus YPL031C, strain PHO85, active compounds read low
[87] = S. cerevisiae deletion strains, locus YPL153C, strain RAD53, active compounds read low
[88] = S. cerevisiae deletion strains, locus YPL204W, strain HRR25, active compounds read low
[89] = S. cerevisiae deletion strains, locus YPL209C, strain IPL1, active compounds read low
[90] = S. cerevisiae deletion strains, locus YPL256C, strain CLN2, active compounds read low
[91] = S. cerevisiae deletion strains, locus YPR025C, strain CCL1, active compounds read low
[92] = S. cerevisiae deletion strains, locus YPR106W, strain ISR1, active compounds read low
[93] = S. cerevisiae deletion strains, locus YPR111W, strain DBF20, active compounds read low
[94] = S. cerevisiae deletion strains, strain NNK1, active compounds read low
[95] = S. cerevisiae deletion strains, strain TSCII, active compounds read low

Measured: normalized growth

CC(=O)c1csc(-c2ccc(C(F)(F)F)cc2)n1
active: [14] 0.762 | [24] 0.841
inactive: [1] 0.947 | [2] 0.965 | [3] 0.977 | [4] 0.977 | [5] 0.967 | [6] 0.949 | [7] 0.761 | [8] 0.964 | [9] 0.988 | [10] 0.928 | [11] 0.994 | [12] 0.882 | [13] 0.955 | [15] 0.943 | [16] 0.898 | [17] 0.977 | [18] 0.979 | S. cerevisiae deletion strains, locus YNL128W, strain TEP1, active compounds read low 0.99 | [19] 0.954 | [20] 0.911 | [21] 0.971 | [22] 0.943 | [23] 0.892 | [25] 0.658 | [26] 0.997

O=C(NNC(=O)c1csc(-c2cccs2)n1)c1ccc(C(F)(F)F)cc1
inactive: [27] 0.972 | [28] 0.967 | [29] 0.955 | [30] 0.979 | [31] 0.965 | [32] 0.961 | [33] 0.958 | [34] 0.972 | [35] 0.946 | [37] 0.964 | [38] 0.961 | [39] 0.967 | [41] 0.75 | [42] 0.863 | [43] 0.967 | [44] 0.959 | [45] 0.964 | [46] 0.99 | [47] 0.949 | [48] 0.832 | [49] 0.779 | [52] 0.838 | [53] 0.695 | [54] 0.973 | [56] 0.948 | [58] 0.969 | [60] 0.486 | [61] 0.91 | [64] 0.963 | [65] 0.913 | [68] 0.884 | [69] 0.887 | [70] 0.949 | [72] 0.957 | [73] 0.96 | [75] 0.959 | [77] 0.955 | [78] 0.963 | [80] 0.966 | [81] 0.805 | [82] 0.821 | [83] 0.877 | [85] 0.959 | [88] 0.723 | [89] 0.964 | [91] 0.954 | [92] 0.959 | [93] 0.974 | [94] 0.974 | [95] 0.943
active: [3] 0.901 | [36] 0.657 | [40] 0.572 | [50] 0.154 | [7] 0.198 | [51] 0.181 | [55] 0.345 | [57] 0.612 | [59] 0.14 | [62] 0.713 | [63] 0.59 | [66] 0.677 | [67] 0.592 | [71] 0.666 | [74] 0.492 | [76] 0.5 | [79] 0.286 | [84] 0.29 | [86] 0.512 | [87] 0.57 | [90] 0.558

O=C(NCc1cccs1)c1csc(Cc2c(Cl)cccc2Cl)n1
inactive: [27] 0.986 | [28] 0.969 | [29] 0.972 | [30] 0.995 | [31] 0.979 | [32] 0.987 | [33] 0.969 | [3] 0.981 | [34] 0.987 | [35] 0.978 | [36] 0.992 | [37] 0.996 | [38] 0.971 | [39] 0.971 | [40] 0.978 | [41] 0.985 | [42] 0.996 | [43] 0.957 | [44] 0.98 | [45] 0.991 | [46] 0.988 | [47] 0.982 | [48] 0.994 | [49] 1.06 | [50] 0.95 | [7] 0.924 | [51] 0.992 | [52] 1.02 | [53] 0.988 | [54] 0.985 | [55] 1.01 | [56] 0.937 | [57] 0.998 | [58] 0.99 | [59] 0.98 | [60] 0.956 | [61] 1 | [62] 0.996 | [63] 1 | [64] 0.99 | [65] 1.07 | [66] 0.981 | [67] 0.99 | [68] 0.994 | [69] 1 | [70] 0.986 | [71] 1.01 | [72] 0.982 | [73] 0.987 | [74] 1.01 | [75] 0.994 | [76] 1.07 | [77] 0.981 | [78] 0.983 | [79] 1.01 | [80] 0.991 | [81] 1.01 | [82] 0.992 | [83] 1.03 | [84] 0.988 | [85] 0.985 | [86] 0.988 | [87] 0.994 | [88] 1 | [89] 0.988 | [90] 0.985 | [91] 0.982 | [92] 0.968 | [93] 0.965 | [94] 0.977 | [95] 0.986

FC(F)(F)c1ccc(-c2nc(-c3ccc4c(c3)OCCCO4)cs2)cc1
inactive: [1] 1.03 | [2] 1.01 | S. cerevisiae deletion strains, locus YCL061C, strain MRC1, active compounds read low 0.99 | [3] 0.965 | S. cerevisiae deletion strains, locus YDL134C, strain PPH21, active compounds read low 1 | [4] 1.01 | [5] 1.01 | [6] 1.01 | S. cerevisiae deletion strains, locus YGR229C, strain SMI1, active compounds read low 1.01 | [7] 1.05 | [8] 1.03 | [9] 0.997 | [10] 1.02 | [11] 1.01 | [12] 1.07 | [13] 0.998 | [14] 1.1 | [15] 1.02 | [16] 1.04 | [17] 1.01 | [18] 0.988 | S. cerevisiae deletion strains, locus YMR307W, strain GAS1, active compounds read low 0.987 | [19] 0.992 | [20] 1.02 | [21] 1.01 | [22] 1.01 | [23] 1.06 | [24] 1.03 | [25] 1.27 | [26] 1.01
